Out of some 310,000 compounds screened, about 18,000 (5.8%) were called active. About 22% were inconclusive and are not listed. Many of the other results were omitted from the sample, so actives are more common in it than they were. Unmarked numbers belong to inactive results. Calls follow the shape of the dose curve; as a rule, active = well fitted inhibition curve with a large enough effect; inconclusive = small, poorly fitted or top-dose-only effect, or another doubt; inactive = no such curve, though single readings can be large or run the other way.
Test: Primary qHTS for delayed death inhibitors of the malarial parasite plastid, 48 hour incubation
Conditions: P. falciparum luciferase growth in erythrocytes; series mostly up to 28.7 µM; activity change, negative = inhibition: at the top concentration
From the text: The goal of this screen is to discover new antimalarial compounds that act by inhibiting the development of the apicoplast in the malarial parasite Plasmodium falciparum. The biochemical processes that make this organelle essential for erythrocytic stage parasites are not well understood. However, antibiotics such as azithromycin and tetracycline, which target the apicoplast translational machinery, have a potent antimalarial effect.
We have developed a cell-based assay that measures parasite growth based on the expression of an integrated copy of a firefly luciferase reporter. To detect small molecules that cause this "delayed death" phenotype, erythrocytes infected with the luciferase-expressing parasites were incubated with compounds for either one or two generations, corresponding to 48 and 96 hours, respectively. Compounds that inhibit parasite growth in the second generation, but not the first, should be enriched in antimalarials that target the apicoplast. Growth inhibition is detected by a decrease in luciferase activity.
Assay Provider: David Fidock and Eric Ekland, Columbia University
Keywords: NIH Roadmap, MLPCN, MLI, MLSMR, qHTS, NCGC, qHTS, malaria, luciferase, viability
Four microliters of culture medium (RPMI 1640 with 0.5% w/v Albumax (GIBCO), 24 mM sodium bicarbonate and 10 ug/mL gentamycin) were dispensed by a Multi-drop Combi into white solid 1536-well plates (Grenier) and 23 nL compound was added by a pin tool. Four microliters of infected erythrocytes (2% hematocrit, 0.1% parasitemia final concentration) in culture medium were dispensed and the plates incubated for 48 hours at 37 C in 5% CO2. Two microliters of luciferase detection reagent was added and luminescence was detected by a ViewLux (PerkinElmer) reader.
% is scaled to controls: 0 for no effect and ±100 for the full control effect; potency is read from the fitted curve at half-maximal effect.

Row | SMILES | activity change, negative = inhibition | Potency
1 | CC(Nc1nc(N2CCCC2)nc2ccccc12)c1ccccc1 (configuration not stated) |  | 3.7 µM (active)
2 | O=C(CNC(=O)c1ccc2ccccc2c1)Nc1ncccc1O | 96.1% | 
3 | COc1cc(/C=N/Nc2nc3ccccc3s2)ccc1O | 60.1% | 
4 | COc1ccc(C(C(=O)NC2CCCCC2)N(C(=O)CCl)c2ccccc2Cl)cc1 (configuration not stated) | 0.344% | 
5 | CCCCOCCCNC(=O)c1ccccc1OCC |  | 10.4 µM (active)
6 | CCOC(=O)c1ccc(NC(=O)c2nc[nH]c2C(=O)NCc2ccccc2)cc1 | -4.47% | 
7 | COc1ccc(CCN2CC(C(=O)NCCN3CCNC3=O)CCC2=O)cc1 (configuration not stated) | 29% | 
8 | Cc1cccn2c(=O)c(/C=C3\SC(=S)N(CC(C)C)C3=O)c(NCCCOC(C)C)nc12 | 4.14% | 
9 | CC(C)c1csc(CN2CCC(CO)(Cc3ccccc3)CC2)n1 | 24.2% | 
10 | CN1CCN(C(CNS(=O)(=O)c2cccs2)c2cccnc2)CC1 (configuration not stated) | 22.3% | 
11 | O=S(=O)(c1ccc(F)cc1)N1CCN(C(=S)NCc2ccco2)CC1 |  | 1.47 µM (active)
12 | O=C(COC(=O)c1ccc2ncsc2c1)Nc1ccc(Cl)cc1 | 47.1% | 
13 | Cc1ccc2nc(-c3ccc(NC(=O)c4cccnc4)cc3)oc2c1 |  | 9.28 µM (active)
14 | COC(=O)[C@]1(C)CCC[C@@]2(C)C3CC[C@]4(OC(C)=O)C[C@@]3(CCC21)CC4=NO (some centres not stated) | 0% | 
15 | O=C(Nc1nnc(C2CC2)s1)c1cc(Cl)sc1Cl | 10% | 
16 | Cc1cccc(C(=O)NCCCN(C)CCCNC(=O)c2cccc(C)c2)c1 | -4.59% | 
17 | COCCn1c(SCC(=O)Nc2nc(C)cs2)nnc1C(C)C | 4.19% | 
18 | Cc1ccnc(NC(=O)CNC(=O)c2ccccc2)c1 | 57.5% | 
19 | Nc1cccc(-c2cc(-c3ccccc3)nc(-c3cccc(N)c3)n2)c1 |  | 10.4 µM (active)
20 | Cc1ccc(CNC(=O)C(=O)c2cn(CC(=O)N3CCOCC3)c3ccccc23)cc1 | 47.3% | 
21 | Cc1ccc2nc(SCC(=O)N3CCN(c4ccccc4)CC3)nc(=O)n2c1 | -10.8% | 
22 | CCOCCCNc1c(CC)c(C)c(C#N)c2nc3ccccc3n12 |  | 3.29 µM (active)
23 | CC1CCC(NC(=O)CNC(=O)c2ccc3ccccc3c2)CC1 (configuration not stated) | 51.1% | 

Row | SMILES | activity change, negative = inhibition | Potency
24 | CC(C)(CNC(=O)CNC(=O)C1CCCCC1)N1CCOCC1 | -4.63% | 
25 | Cc1cccc(NC(=O)c2cccc(C(=O)Nc3cccc(C)c3C)n2)c1C | 29.5% | 
26 | CCOC(=O)N1CCN(CCC(=O)Nc2cc(OC)ccc2OC)CC1 | 0.985% | 
27 | O=C(COC(=O)Cn1[nH]c(=O)c2ccccc2c1=O)Nc1c(Cl)cccc1C(F)(F)F | 36.6% | 
28 | CCc1nnc(NC(=O)CSc2nc3ccccc3c(=O)n2CCCOC)s1 | -14.1% | 
29 | COc1ccc(C2CC(c3ccccc3)=NN2C(=O)COC(=O)COc2ccccc2)cc1 (configuration not stated) | -0.759% | 
30 | CCOC(=O)c1c(NC(=O)C2(C)Cc3ccccc3C(=O)O2)sc2c1CCCC2 (configuration not stated) | -19.7% | 
31 | COc1ccc(S(=O)(=O)N2CCCCC2)cc1Br | -17.1% | 
32 | O=C(N[C@@H](Cc1c[nH]c2ccccc12)C(=O)O)OCC1c2ccccc2-c2ccccc21 | 14.7% | 
33 | O=C(CSc1ccc2nnc(-c3ccccc3)n2n1)N1CCCc2ccccc21 |  | 13.1 µM (active)
34 | COc1cc(OC)nc(NC(=O)CCl)n1 | 7.41% | 
35 | CCOC(=O)C1CCN(C(=O)COC(=O)C2CCN(S(=O)(=O)c3ccc4c(c3)OCCO4)CC2)CC1 |  | 13.1 µM (active)
36 | CCOC(=O)c1[nH]cnc1C(=O)Nc1ccccc1C | 2.17% | 
37 | COc1ccc(CCNC(=O)COC(=O)Cc2cccc(F)c2)cc1 | -17.1% | 
38 | COc1ccc(CNCCc2c[nH]c3ccccc23)cc1OC | -15.4% | 
39 | Cc1cccc2c1cnn2C(=O)CCC(=O)NC1CCCCC1 | 23.3% | 
40 | COC(=O)c1ccccc1NC(=O)Cn1nc(C(F)(F)F)c2c1CCC2 | -16.9% | 
41 | C/C(=C\c1ccco1)C1Nc2cccc3cccc(c23)N1 | 3.63% | 
42 | O=C(Nc1ccc(C2CC2(Cl)Cl)cc1)c1cccc([N+](=O)[O-])c1 (configuration not stated) | -0.243% | 
43 | CCn1cc(CN2CCC(n3nccc3NC(=O)CCCc3ccccc3)CC2)c(C)n1 | -0.875% | 
44 | COc1ccc(CCN(C)CCN2C(=O)c3ccccc3C2=O)cc1OC | 0.247% | 
45 | Cc1ccc(C)n1C(Cc1ccccc1)C(=O)O (configuration not stated) | 4.96% | 
46 | CCCCn1c(=O)c(C(C)=O)c(O)c2ccccc21 | -4.84% | 

Row | SMILES | activity change, negative = inhibition | Potency
47 | COC(=O)c1c(C)[nH]c(C(=O)/C=C/c2ccc(Cl)cc2)c1C |  | 4.65 µM (active)
48 | O=C(O)/C=C/c1ccc(OCCCF)cc1 | 16.3% | 
49 | O=C(c1ccncc1)N1CCN(S(=O)(=O)c2cc(C(F)(F)F)cc(C(F)(F)F)c2)CC1 |  | 11.7 µM (active)
50 | CNC(=O)CN1C(=O)NC(c2ccccc2)(c2ccccc2)C1=O | 19% | 
51 | O=C(c1cn(-c2ccccc2)nc1-c1cccnc1)N1CCCCC1 | -29.5% | 
52 | NC(=O)COc1ccccc1C(=O)NC12CC3CC(CC(C3)C1)C2 | 11.3% | 
53 | O=C(NC1CCCCCC1)C1CCN(C(=O)c2ccc(Cl)cc2)CC1 | -23.6% | 
54 | CN(C)C(=O)c1ccc(NC(=O)c2ccccc2-c2ccccc2)cc1 | -3.63% | 
55 | NC(=O)COC(=O)/C=C/c1ccc2ccccc2n1 | 0% | 
56 | O=C(Nc1cccc(-c2nc3ccccc3[nH]2)c1)c1ccc(C(=O)Nc2cccc(-c3nc4ccccc4[nH]3)c2)cc1 |  | 0.37 µM (active)
57 | COc1ccc(OC)c(NC(=O)CSc2nc3cccnc3n2C)c1 | -18.9% | 
58 | O=C(c1cn(-c2ccccc2)nc1-c1cccnc1)N1CCN(S(=O)(=O)c2ccccc2F)CC1 |  | 11.7 µM (active)
59 | O=C(O)C1CC=C(Cl)CC1C(=O)NCc1ccccc1 (configuration not stated) | 1.48% | 
60 | CCOc1ccc(NC(=O)c2cccc3c2C(=O)N(CC2CCCO2)C3)cc1 (configuration not stated) | -3.69% | 
61 | CS(=O)(=O)Nc1cccc(C2=NN(C(=O)c3cccc(F)c3)C(c3cccs3)C2)c1 (configuration not stated) |  | 11.7 µM (active)
62 | COc1ccccc1Nc1ncc(C(C)=O)c(C)n1 | 72.9% | 
63 | CCN(C(=O)COC(=O)c1c(C)nn(-c2ccccc2)c1Cl)c1c(N)n(Cc2ccccc2)c(=O)[nH]c1=O |  | 10.4 µM (active)
64 | COc1ccc(CCNS(=O)(=O)c2cccc([N+](=O)[O-])c2)cc1 | -17.4% | 
65 | CCc1ccc(NC(=O)N[C@H](C(=O)O)C(C)CC)cc1 (some centres not stated) | 22.8% | 
66 | NS(=O)(=O)c1ccc(CCNC(=O)CN2C(=O)c3ccccc3S2(=O)=O)cc1 | 11.6% | 
67 | CC(OC(=O)CCCOc1ccccc1)C(=O)Nc1ccc(Cl)cn1 (configuration not stated) | -23.3% | 

From PubChem BioAssay AID504832 (National Center for Advancing Translational Sciences (NCATS), 2011)
